PubChem BioAssay (NCI)
This is part of a sample that, as a whole, favours compounds with a hit. Of some 79,000 tested, about 15% had one in any assay. No stated cut-off is given here; in the data, active means growth inhibition above about 70%; inactive means the rest.

Key:
[1] = NCI Yeast Anticancer Drug Screen. Data for the rad50 strain (AID 155);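 further: 0% = growth of vehicle-only cultures of the same strain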; details: S. cerevisiae rad50 strain growth inhibition; at 50.0 µM; active compounds read high
Method in brief: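 A DNA repair-deficient yeast mutant serves as the test organism; compound-induced growth inhibition is calculated against vehicle-treated cells.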

[2] = NCI Yeast Anticancer Drug Screen. Data for the mec2-1 strain (AID 157); details: S. cerevisiae mec2-1 strain, at 50.0 µM, active compounds read high
Method in brief: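 Mutant yeast (mec2-1) grown with compound; growth inhibition relative to vehicle control reported.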

[3] = NCI Yeast Anticancer Drug Screen. Data for the sgs1 mgt1 strain (AID 161);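 further: 0% = growth of cultures given vehicle only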; details: S. cerevisiae sgs1 mgt1 strain, at 50.0 µM, active compounds read high
Method in brief: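 Percent growth inhibition was derived by comparing compound-exposed mutant yeast with vehicle-exposed cultures. The strain carries alterations in DNA damage repair.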

[4] = NCI Yeast Anticancer Drug Screen. Data for the cln2 rad14 strain (AID 165);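 further: 0% = growth equal to vehicle treated cultures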; details: S. cerevisiae cln2 rad14 strain, at 50.0 µM, active compounds read high
Method in brief: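 Readout is yeast growth inhibition versus vehicle-treated controls, using a strain with cln2 and rad14 alterations exposed to compound.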

[5] = NCI Yeast Anticancer Drug Screen. Data for the bub3 strain (AID 167); details: S. cerevisiae bub3 mutant strain, at 50.0 µM, active compounds read high
Method in brief: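 Inhibition values come from growth of compound-treated mutant yeast normalised to vehicle-treated controls.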

[6] = NCI Yeast Anticancer Drug Screen. Data for the mlh1 rad18 strain (AID 175); details: S. cerevisiae mlh1 rad18 strain growth inhibition; at 50.0 µM; active compounds read high
Method in brief: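 Genetically defined yeast (DNA repair-deficient) exposed to compounds; growth inhibition determined relative to vehicle.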

Measured: growth inhibition

CCCCCCCC/C=C\CCCCCCCC(=O)N(CCOC(=O)CCC(=O)OCCN(C(=O)CCCCCCC/C=C\CCCCCCCC)C1CCCCC1)C1CCCCC1
inactive: [1] -5.15% | [2] -9.25% | [3] -17.4% | [4] -3.2% | [5] -4.25% | [6] 16.8%

C[C@H]1S[C@H](c2c(F)cccc2F)n2c1nc1ccccc12
inactive: [1] 9.5% | [2] -10.6% | [3] 43.8% | [4] -0.25% | [5] 26.6% | [6] 35%

COC12C=CC(CC1)C1C(=O)C=CC(=O)C12 (stereo not given)
inactive: [1] -36.5% | [2] -31.4% | [3] -4.7% | [4] -39.3% | [5] -24.2% | [6] -21.4%

CCC1(C)NC(=O)OC1=O (stereo not given)
inactive: [1] 2.25% | [2] -5.7% | [3] -27.6% | [4] 7.75% | [5] 20.5% | [6] 4.65%

O=S=NCCCl
inactive: [1] -14.3% | [2] -14.6% | [3] -13.2% | [4] 1.5% | [5] -10.8% | [6] 0.35%

CC(=O)Nc1ccc(S(=O)(=O)Oc2noc3ccc(Br)cc23)cc1
inactive: [1] -8.35% | [2] -8.05% | [3] -23% | [4] -4.5% | [5] -3.95% | [6] 2.4%

CCOC(=O)C1C2CCCC(=O)C21 (stereo not given)
inactive: [1] 9% | [2] -4.5% | [3] 3.9% | [4] -56.8% | [5] 12.1% | [6] 3.3%

CCC(CC)C(=O)OCCOCCOC
inactive: [1] 30.2% | [2] 11.8% | [3] 14.9% | [4] 7.9% | [5] 23.6% | [6] 36.9%

Cc1c(CCCl)c(Cl)n2c(nc3ccccc32)c1C#N
inactive: [1] 38.7% | [2] 20.8% | [3] 39.4% | [4] 32.5% | [5] 22.8% | [6] 57.1%

O=C/C(Cl)=C\Nc1ccc(C(=O)O)cc1
inactive: [1] -0.25% | [2] 2.15% | [3] -0.2% | [4] -23.1% | [5] -0.4% | [6] -10.7%
